Results published in PubChem BioAssay AID2227 (Johns Hopkins Ion Channel Center, 2009).
The campaign covered roughly 310,000 compounds. About 1,300 (0.42%) were called active. The sample holds actives, similar compounds and a random draw of the others, so the mix is not that of the screen.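 The calls were made as follows: active = B-score of calcium response area above 5 SD of library B-scores, with initial fluorescence ratio within 5 SD of library; inactive = the rest.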

Biological target: Short transient receptor potential channel 4 (Mus musculus) (UniProt Q9QUQ5)
Sequence (Q9QUQ5 whole entry, looked up): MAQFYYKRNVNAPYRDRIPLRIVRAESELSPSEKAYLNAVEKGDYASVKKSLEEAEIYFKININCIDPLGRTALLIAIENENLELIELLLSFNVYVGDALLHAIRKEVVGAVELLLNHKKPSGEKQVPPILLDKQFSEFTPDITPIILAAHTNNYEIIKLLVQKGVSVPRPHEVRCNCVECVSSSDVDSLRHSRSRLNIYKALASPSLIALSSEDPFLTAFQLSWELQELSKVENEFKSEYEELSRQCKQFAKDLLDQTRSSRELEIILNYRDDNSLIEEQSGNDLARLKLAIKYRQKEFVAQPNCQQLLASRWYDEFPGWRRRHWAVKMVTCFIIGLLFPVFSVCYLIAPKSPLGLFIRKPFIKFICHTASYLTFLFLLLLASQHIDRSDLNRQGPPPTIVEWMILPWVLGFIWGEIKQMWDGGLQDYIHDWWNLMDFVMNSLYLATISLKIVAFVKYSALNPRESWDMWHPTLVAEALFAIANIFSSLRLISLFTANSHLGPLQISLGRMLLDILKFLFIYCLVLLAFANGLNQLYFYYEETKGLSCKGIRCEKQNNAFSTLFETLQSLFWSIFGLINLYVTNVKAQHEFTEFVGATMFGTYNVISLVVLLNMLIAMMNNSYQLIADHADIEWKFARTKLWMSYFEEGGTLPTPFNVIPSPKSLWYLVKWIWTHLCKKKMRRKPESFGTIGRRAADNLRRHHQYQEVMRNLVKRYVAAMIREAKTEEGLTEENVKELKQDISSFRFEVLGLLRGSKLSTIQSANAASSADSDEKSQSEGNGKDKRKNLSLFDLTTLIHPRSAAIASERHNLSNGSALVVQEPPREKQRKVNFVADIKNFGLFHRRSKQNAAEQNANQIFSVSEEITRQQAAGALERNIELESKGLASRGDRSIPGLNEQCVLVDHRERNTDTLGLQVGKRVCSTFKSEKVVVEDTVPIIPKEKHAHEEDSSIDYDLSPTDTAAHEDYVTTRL
Experiment: TRPC4 channel potentiators under submaximal DAMGO – cell-based, mouse TRPC4beta, HEK293 mu-opioid, Fluo-4 calcium, primary screen (AID 2227);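 as to B-score: B-score of integrated fluorescence ratio over time as area under calcium response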
Conditions: DAMGO EC20, Fluo-4 Ca2+ flux, at 10 µM; stronger effect = higher value

B-score, active:
CCN(CC)CCNc1ccc(Cl)cc1[N+](=O)[O-] 20
C=C(C)COc1ccc(-c2nc(N)ncc2-c2ccccc2OC)c(O)c1 22
COC(=O)c1ccccc1N=Nc1c(C)[nH][nH]c1=O 59
COc1cc(C(=S)N2CCOCC2)ccc1O 42
FC(F)(F)COc1nc(N2CCCCC2)nc(N2CCNCC2)n1 27
Cc1ccc(C)c(CN2CCC(CNC(=O)Nc3ccc(C)c(F)c3)CC2)c1 10
CCN(CC)CCOCCOc1ccc(Cl)c2ccccc12 21
CC(=O)c1ccc(N2CCN(C(=O)C3CCN(S(=O)(=O)c4ccc5c(c4)CC(C)N5C(=O)C4CC4)CC3)CC2)cc1 (centres undefined) 19
CC(=O)Nc1ccc(S(=O)(=O)N2CCN(CCCOc3cc(C)ccc3C)CC2)cc1 32
Cc1cccn2c(=O)c(/C=C(\C#N)C(N)=O)c(N3CCCCCC3)nc12 12
OC(CNCC1CCCO1)Cn1c2ccc(Br)cc2c2cc(Br)ccc21 (centres undefined) 17
CCc1c(C)nc2c(-c3ccccc3)c(C)nn2c1Nc1ccc(NC(C)=O)cc1 27
O=C(Nc1nnc(SCc2ccccc2Cl)s1)c1cccc([N+](=O)[O-])c1 12
CC1CC(C)CN(CCOc2cccc3ccccc23)C1 (centres undefined) 11
CCN1CCN(c2c(Cl)cccc2NC(=O)c2ccc(Br)o2)CC1 11
Cc1ccc(Cl)cc1N1CCN(C(=O)c2cccc3c(=O)c(C)c(-c4ccccc4)oc23)CC1 24
COc1cc(Cl)c(S(=O)(=O)N2CCN(Cc3ccc4c(c3)OCO4)CC2)cc1Cl 37
O=S(=O)(c1ccc(F)cc1)N1CCN(Cc2ccccc2C(F)(F)F)CC1 11
CCn1c(O)c(N=NC(=O)c2cccc(S(=O)(=O)N3CCCCC3)c2)c2ccccc21 15
Cc1ccc(N2C(=O)C(NC(=O)c3c(F)cccc3F)(C(F)(F)F)C3=C2CC(C)(C)CC3=O)cc1 (centres undefined) 119
Cc1cccc(NC(=O)c2cc([N+](=O)[O-])ccc2N2CCN(C)CC2)c1 21
O=C(CN1CCN(c2ncc(C(F)(F)F)cc2Cl)CC1)Nc1ccc2c(c1)OCO2 10
Cc1ccc(/C=N/NC(=S)NC2CCCCC2)o1 35

B-score, inactive:
CCCC(C)c1nnc(NC(=O)C2CC(=O)N(c3ccc(OCC)cc3)C2)s1 (centres undefined)
O=S(=O)(c1ccccc1)c1nc(Cc2ccccc2)oc1N1CCOCC1
C=CCN(Cc1nc(-c2cc(OC)c3c(c2)OCO3)oc1C)C1CCS(=O)(=O)C1 (centres undefined)
COc1nc(NC2CCCCC2)nc(N2CCCCCC2)n1
COC(=O)c1c(CCl)noc1C(=O)NC(C)C
CC(=C1C(=O)c2ccccc2C1=O)N1CCN(c2ccccn2)CC1
O=C(O)c1cc2ccccc2c(=O)s1
Cc1ccc(CN2CCN(c3ncccn3)CC2)c(C)c1
NC(=O)C1=C[C@@H](c2csc3ccccc23)C[C@@H](OCc2ccc(CO)cc2)O1
CCCCn1c(=S)[nH]c2ccccc2c1=O
Cc1[nH]n(-c2ccccc2)c(=O)c1N=Nc1ccccc1C(=O)N1CCCCC1
c1ccc(Cc2ccc(OCCn3ccnc3)cc2)cc1
N=c1c2c3c(sc2ncn1CCCN1CCOCC1)CCCCC3
Cc1cc(S(=O)(=O)c2cc3ccc(O)c(C)c3oc2=O)ccc1F
CC1(C)CC(=O)C(N=Nc2c(F)cccc2F)=C(O)C1
Cc1cc(-c2ccccc2)n2nc(C)c(-c3ccccc3)c2n1
Clc1cccc(Cl)c1OCCOCCNCc1ccccc1
CCCCCCCNc1nc(Cl)nc(NCCO)n1
CCOC12CC(C)(C)CC(C)(CC3=C1C(=O)CC(C)(C)C3)C2 (centres undefined)
C/C(=N\NC(=O)c1cc(-c2ccc(O)cc2)nc2ccccc12)c1cccnc1
COC(=O)c1cc(S(=O)(=O)N2CCC(C(N)=O)CC2)oc1C
COc1ccc(N2CCN(S(=O)(=O)CCNC(=O)C34CC5CC(CC(C5)C3)C4)CC2)cc1
Cc1ccc(S(=O)(=O)N2CCN(Cc3cccc(C)c3O)CC2)cc1
CN1CCC(=O)N([C@H](CO)Cc2ccccc2)CC1
C(=N\n1cnnc1)/c1cccnc1
COc1ccccc1NC(=O)c1cc(Cl)nc2ccccc12
Cc1ccc(C)c(OCCC(=O)Nc2cccc(S(=O)(=O)N3CCCC3)c2)c1
COc1ccc([N+](=O)[O-])cc1NC(=O)CC1SC(=Nc2cccc(C)c2C)N(/N=C(\C)c2ccc(C)cc2)C1=O (centres undefined)
CC(NC(=O)COc1ccc(-c2ccccc2)cc1)C1CCCO1 (centres undefined)
COc1ccc(C)cc1NC(=S)N1CCOCC1
O=C(NCc1cccc(C(F)(F)F)c1)c1cccc(S(=O)(=O)N2CCN(Cc3ccccc3)CC2)c1
COCCCNC(=O)/C(C#N)=C/c1c(N2CCCCCC2)nc2ccccn2c1=O
CN(C)CCOCCOc1ccc(Cl)c2ccccc12
Cc1cc(/C=N/n2cnnc2)c(C)n1-c1ccc2ncccc2c1
CN1CCN(c2cc3c(cc2F)c(=O)c(C(=O)O)cn3CCF)CC1
CS/C(=C\C(=O)c1ccco1)Nc1ccccc1Cl
N#Cc1ncc(C(F)(F)F)cc1Oc1cccnc1
O=S(=O)(NCCCc1ccccc1)c1ccc(Br)cc1
CCCCCOc1ccc(CSC2=NCCN2)cc1[N+](=O)[O-]
O=C(NCc1cccc(Cl)c1)C1CCC(=O)N(C2CC2)C1 (centres undefined)
COCCNC(=S)N1CCC(NC(=O)C23CC4CC(CC(C4)C2)C3)CC1
Cc1cccc(N2C(=O)SC(SC(=Nc3ccccc3)Nc3ccccc3)C2=O)c1 (centres undefined)
O=S(=O)(c1ccccc1)c1nc(-c2ccccc2)oc1NCCCN1CCOCC1
CC(NC(=O)COc1cccnc1[N+](=O)[O-])c1ccc(Cl)cc1Cl (centres undefined)
O=C(NCCc1ccccc1)C1CC1
Fc1ccccc1/C=N/Nc1cc(N2CCCCC2)ncn1
CN1CCN(CCCCOc2cccc3ccccc23)CC1
CC(=O)c1c(C)n(-c2ccc(N(C)C)cc2)c2ccc(OCC(N)=O)cc12
O=C(Nc1cccc(Cl)c1N1CCOCC1)c1cccnc1
CC(=O)OCCOCn1cnn2c(=O)c(Br)c(C)nc12
CCOc1ccc(-c2nc(N)ncc2-c2ccccc2OC)c(O)c1
CC(OC(=O)CCCc1c[nH]c2ccccc12)C(=O)Nc1ccc(S(N)(=O)=O)cc1 (centres undefined)
O=c1c2ccccc2oc2nc3n(c(=O)c12)CCCS3
CCn1cc(C(=O)N2CCN(Cc3ccc4c(c3)OCO4)CC2)c2cc(OC)c(OC)cc2c1=O
CC(C)Oc1ccc(CC(=O)NNC(=S)Nc2ccc(Br)cc2)cc1
O=C(N/N=C/c1ccc(Cl)cc1)c1nc2ccc([N+](=O)[O-])cc2c(=O)[nH]1
O=c1c(-c2ccccc2Cl)c[nH]n1-c1ccccc1
O=C(CN1CCN(c2ccccn2)CC1)N1CCc2ccccc21
C/C(=N\NC(=S)NC1CCCCC1)c1ccc(C)o1
O=C(NCC(=O)N1CCN(c2ncc(C(F)(F)F)cc2Cl)CC1)c1ccc(Br)o1
COc1ccc(S(=O)(=O)NC(C)c2ccccc2)cc1C(=O)N1CCCCC1 (centres undefined)
O=C(c1ccc(Cl)s1)N(Cc1nnc(-c2ccccc2Cl)o1)C1CC1
CC1CN(CCOc2ccccc2[N+](=O)[O-])CC(C)O1 (centres undefined)
O=C(/C=C/c1ccc(Cl)c([N+](=O)[O-])c1)c1ccc(O)cc1
COc1cc(NS(=O)(=O)c2ccc(NC(=S)NC(=O)c3ccccc3)cc2)nc(OC)n1
CCOC(=O)N1CCN(CCC(=O)Nc2ccccc2)CC1
CC(NS(=O)(=O)c1ccc(Br)cc1)C(=O)NCC1CCCO1 (centres undefined)
O=C(c1ccc(F)cc1)c1c[nH]c(C(=O)NCc2cccnc2)c1
O=C1/C(=C\c2cccnc2)CN(Cc2ccccc2)C/C1=C\c1cccnc1
O=C(NCCN1CCOCC1)c1cc(Sc2cccc(Cl)c2)nc2ccccc12
O=C(/C=C/c1ccc(Cl)c([N+](=O)[O-])c1)c1cccnc1
COc1ccc(CSc2nnnn2-c2ccc(C(=O)O)cc2)cc1
O=C1/C(=C\c2ccsc2)NC(=S)N1c1ccccc1
CCc1c(C)nc(N)n2c(SCC(=O)NC3CCCCC3)nnc12
N#Cc1cc([N+](=O)[O-])ccc1NCC1CCCO1 (centres undefined)
CCn1c2ccccc2c2cc(NC(=O)COC(=O)c3cc(S(=O)(=O)N4CCCCC4)ccc3Cl)ccc21
COc1cc(S(=O)(=O)Nc2ncn[nH]2)ccc1Cl
O=C(/C=C/c1ccc(OCc2c(F)cccc2Cl)cc1)N1CCOCC1
CCOc1ccc(Nc2nc(Cc3nnc(SCC(=O)NC4CCCC4)n3C)cs2)cc1
Cc1ccc(NC(=O)Cc2nnc(SCC(=O)Nc3nncs3)n2C)cc1
O=C1C(=O)N(CCN2CCOCC2)C(c2cccc(Cl)c2)/C1=C(/O)c1ccc2c(c1)OCO2 (centres undefined)
O=S(=O)(NCCc1ccccc1)c1ccccc1
Cc1ccc(Cl)cc1NC(=O)CN1CCN(S(=O)(=O)N2CCOCC2)CC1
CCCOc1ccc(Cn2ccnc2)cc1[N+](=O)[O-]
Cc1ccccc1C(CC(=O)c1cccs1)C(C#N)C#N (centres undefined)
O=C(CSc1ccc(-c2ccc(Br)cc2)nn1)NCC1CCCO1 (centres undefined)
